Lassa entry inh: qHTS for Inhibitors of binding or entry into cells for Lassa Virus; Potency, µM (series often up to 37.9 µM), inactives show at the top dose activity change, negative = inhibition, usual class: inhibitors; Lassa virus pseudotype entry inhibition, cell reporter; 300,000 compounds, 1.2% hits; AID 540256, 2011; calls by dose curve; tested in HEK293 cells; note: potency is the fitted concentration of half-maximal effect; nearly all actives have a fitted effect of over 50% in size
FMDV inh: High Throughput Screening for Foot and Mouth Disease Virus Antivirals | FMDV antiviral cell-based qHTS | Potency, µM (doses to about 57.9 µM), inactives show top-dose activity change, negative = inhibition, usual class: inhibitors | 410,000 compounds, 1.2% hits | AID 1159524, 2015; calls by dose curve; tested in HEK293T cells; note: read-out not given here; potency is the fitted concentration of half-maximal effect; nearly all actives have a fitted effect of over 45% in size
HCMV antiviral: qHTS Assay for inhibitors of the human cytomegalovirus (HCMV). 410,000 compounds, 4.5% hits. AID 1259415, 2018. HFF cells, HCMV-luciferase reporter, 72 h; hits give low values. activity change, negative = inhibition, % at 57.5 µM; in the data active = activity change below about -60%; inconclusive = no clear call, values can overlap the other calls; inactive = above about -39%
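Cell-based, HFFs, 1000 cells/well, 16 h 37C; cpds in DMSO + HCMV-luc, MOI 1 PFU/cell; 72 h 37C; OneGlo luminescence after 5 min RT; norm. to buffer vs Salinomycin 10uM.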
MARV entry inh: qHTS for inhibitors of binding or entry into cells for Marburg Virus; Marburg virus pseudotyped entry inhibition, cell reporter; Potency, µM (series often up to 37.8 µM), for the others: at the highest dose activity change, negative = inhibition, usual class: inhibitors; 300,000 compounds, 1.8% hits; AID 540276, 2011; calls by dose curve; tested in HEK293 cells; note: potency is the fitted concentration of half-maximal effect
The depositor's hits bear a star; ? = inconclusive; . = not tested or not shown; + = active, no number; ! = a repeat was not active; [ ] = dose if it differs, or a comment. Rows were chosen to be rich in hits. Some 6.2% of all compounds tested hit in one or more screens of this group. % is set by controls: 0 for no effect and ±100 for the full control effect.

SMILES	Lassa entry inh	FMDV inh	HCMV antiviral	MARV entry inh
CCCCC(CC)CNC(=O)c1[nH]c(C)c(C(C)=O)c1C (stereo unspecified)	.	29%	-65*	-2%
COc1cccc(-c2n[nH]c3ccnc(-c4cccc(C(C)=O)c4)c23)c1	.	.	-21	.
CCOC(=O)C1=C(N)Oc2ccc(Br)cc2[C@@H]1[C@@H](C#N)C(=O)OCC	.	-8%	.	.
COc1ccccc1CNc1nc(-c2ccc(N(C)C)cc2)nc2ccccc12	.	18%	.	.
COc1ccc2cc3cc(C(=O)N4CCN(Cc5ccc6c(c5)OCO6)CC4)oc3nc2c1	?	22µM*	-39	?
CC(=O)c1ccc(NC(=O)Cn2ncc3c4ccccc4n(Cc4ccccc4)c3c2=O)cc1	-11%[46.1 µM]	1%	-10	-15%[46.1 µM]
CCCS(=O)(=O)NCCc1cc2c(OC)ccc(OC)c2[nH]c1=O	7%	-24%	-77*	23%
CN(C)CCNc1ccc(CO)c2oc3ccc(O)cc3c(=O)c12	?	2%	-99*	?
COC(=O)c1ccc(NC(=O)CC2C(=O)N(c3cccc(OC)c3)C(=O)N2C(C)C)cc1 (stereo unspecified)	?	-16%	13	.
Cc1ccc(C)c(N2CCN(C(=O)CN3C(=O)COc4ccc(S(=O)(=O)N5CCC(C)CC5)cc43)CC2)c1	4%[46.1 µM]	-17%	8	1%[46.1 µM]
COc1ccccc1CNS(=O)(=O)c1ccc2c(c1)NC(=O)CC(=O)N2	9%[46.1 µM]	-10%	1	-1%[46.1 µM]
COc1cccc(-c2nc3cc(SC)ccc3cc2CN(C(=O)c2csc(C)n2)C2CC2)c1	.	28µM*	.	.
O=C(NC1CCCCC1)c1nnc2n1CCN(Cc1cccc(C(F)(F)F)c1)C2	.	.	21	.
CCOc1ccc(CCN2C(=S)N([C@@H](Cc3ccc(O)cc3)CN3CCC[C@@H]3CN3C(=S)NC[C@@H]3Cc3ccc(O)cc3)C[C@@H]2Cc2ccc(O)cc2)cc1	.	-1%	-26	.
CC1=CC(C)(C)N2C(=O)C3(SCC(=O)N3c3ccc(F)cc3)c3cc(C)cc1c32 (stereo unspecified)	-3%	18µM*	-67*	?
COc1cccc(/C=N/NC(=O)N/N=C/c2cccc(OC)c2O)c1O	?	7%	-13	4.5µM*
COc1ccc(N/C=C/C(=O)c2sc(-c3ccccc3)nc2C)cc1	?	-31%	-61*	?
CC1Cc2ccccc2N1C(=O)CSc1nnc2c(n1)[nH]c1ccccc12 (stereo unspecified)	-11%	14µM*	-5	-13%
O=C(CCN1C(=O)/C(=C/c2ccccc2Cl)SC1=S)Nc1ccccc1C(=O)O	.	?	-28	.
Cc1cc2c(c(-c3cnccn3)c1)OC(CNC(=O)c1cc(C(C)C)[nH]n1)C2 (stereo unspecified)	.	-10%	.	.
C=C(C(=O)c1ccccc1)C(C)C(=C)C(=O)c1ccccc1	18µM*	?	-100*	7.9µM*
Cc1c(C(=O)NCc2cccc(F)c2)sc2ncnc(NCC3CCCO3)c12 (stereo unspecified)	.	-9%	.	.
O=C(NCC1Cc2cccc(-c3cnccn3)c2O1)c1ccc2c(c1)OCCO2 (stereo unspecified)	.	47%	.	.
Cc1ccc2oc(C(=O)N(Cc3sccc3C)C3CCS(=O)(=O)C3)c(C)c2c1 (stereo unspecified)	?	?	8	3.2µM*
CCOc1ccc(N2CC(O)(c3cccs3)[N+]3=C2CCCC3)cc1 (stereo unspecified)	-1%	-16%	-9	5.6µM*
SMILES	Lassa entry inh	FMDV inh	HCMV antiviral	MARV entry inh
COc1ccc(CCN(C)Cc2ccncc2)cc1OC	-4%	-17%	0	6%
N#C/C(=C/c1ccc(Sc2nc3ccccc3[nH]2)o1)c1cccc(F)c1	1%	?	-103*	-20%
COc1ccc(C2=NS(=O)(=O)N(C)C(C(=O)NCc3ccccc3)=C2)cc1OC	3%[46.1 µM]	-23%	-80*!	9%[46.1 µM]
Cc1ccc(CCNC(=O)c2ccc(CNS(=O)(=O)c3ccccc3)cc2)cc1	?	0%	3	10%[46.1 µM]
CCCCc1ccc(Nc2cc(C)nc(-n3nc(C)cc3C)n2)cc1	?	-24%	-97*	.
C=CCOC(=O)N[C@@H](c1cccc(OC)c1)[C@@H](C)C=CCC(=O)O	.	.	.	7%[14.2 µM]
NC(=Nc1ccccc1)NC(=O)c1nc(Cl)c(N)nc1N	?	17%	.	?
CC(C)(C)c1ccc(C(=O)Nc2ccc(N3CCOCC3)cc2)cc1	-28%	.	-78*	?
COc1ccccc1S(=O)(=O)Cc1ccc(C(=O)N2CCN(c3ccc(C)cc3)C(C)C2)o1 (stereo unspecified)	.	32µM*	-19	6%
CSc1ccc(CN(C)C(=O)C(Cc2ccccc2)NC(=O)c2ccccc2)cc1 (stereo unspecified)	?	13%	-67*	?
CN1C(=O)Cc2cc(S(=O)(=O)CCC(=O)Nc3ccc(Cl)c(C(F)(F)F)c3)ccc21	3%[46.1 µM]	-14%	?	.
CCC(=O)[C@@H](C)[C@@H](OC(C)=O)[C@H](C)C[C@@H](C)[C@H]1OC(=O)C[C@@]2(O)CC=C(C)C(O2)C(C)=CCCC[C@H](O[C@H]2C[C@@H](OC(N)=O)[C@H](OC(C)=O)[C@@H](C)O2)C=C[C@H](C)C[C@H]1C	.	-29%	?	.
O=C(O)c1ccccc1C(=O)Nc1ccc(Oc2cccc(C(F)(F)F)c2)nc1	-29%[46.1 µM]	3.2µM*	35	19%[46.1 µM]
COc1cc2nc(/C=C/c3cc(OC)c(OC)c(OC)c3)sc2cc1SC	?	-19%	-32	7.1µM*
N#Cc1cc2c(=O)n3ccccc3nc2n(-c2ccc(Cl)cc2)c1=O	.	5%	-60*	.
COc1ccc(N2C(=O)CC(Cc3ccccc3)C2=O)cc1 (stereo unspecified)	4%	28%	6	9%
Cc1cccn2c(=O)c3cc(C(=O)N(Cc4ccccc4)C(C)C)sc3nc12	?	?	-14	4µM*
CNS(=O)(=O)c1cc(-c2nnc(Nc3ccc(NC(C)=O)cc3)c3ccccc23)ccc1C	-4%	51%	-66*	?
FC(F)(F)c1ccc(-c2nc(-c3ccccc3)oc2NCc2ccccc2)cc1	-11%[14.3 µM]	.	.	-7%[14.2 µM]
CC(C)N1CCC2(CC1)N=C(c1ccc3c(c1)OCO3)CC(c1cc(Cl)ccc1O)N2 (stereo unspecified)	?	?	-81*	-28%
OC[C@@H]1O[C@@H](n2cnc3c(NC4CCCC4)ncnc32)[C@H](O)[C@H]1O	.	-19%	.	20%
COc1ccc2c(c1)c(C(C)=O)c(C)n2CCc1ccccc1	.	14µM*	-91*	.
Cc1cccc(CN2C(=O)N/C(=C/c3cc(C)n(-c4cc(C)ccn4)c3C)C2=O)c1	11µM*	-30%	.	?
COc1cc2cc(CN(Cc3nnnn3Cc3ccco3)C3CCCCC3)c(=O)[nH]c2cc1OC	-12%	-24%	-22	?
CCN(CC)S(=O)(=O)c1ccc2c(c1)nc(CN(C)C(=O)Nc1ccc(C)c(Cl)c1)n2C	10%[46.1 µM]	5%	12	.
SMILES	Lassa entry inh	FMDV inh	HCMV antiviral	MARV entry inh
CCCCCCCn1c(=O)c(C(=O)OC)c(N)c2ccccc21	?	13µM*	-89*	?
C=CCn1c(C)cc(C(=O)CSc2nc3ccccc3o2)c1C	-25%	-20%	?	13µM*
Cc1nc2ncnn2c(C)c1CCC(=O)NCc1ccccc1Cl	-5%[46.1 µM]	10%	14	7%[46.1 µM]
O=C(/C=C/c1ccccc1Cl)Nc1ccccc1	?	-16%	131	10µM*
O=C(Nc1cccnc1)c1ccc(S(=O)(=O)c2ccc(Cl)cc2)cc1	?	28µM*	-86*	?
CN(C)c1ccc(C=C2C(=O)NC(=O)NC2=O)cc1[N+](=O)[O-]	-4%	-13%	-17	20%[46.1 µM]
